The supplement of paper PMC6555819

Columns and labels:
Experiment in all cases: PBM binding z-score (relative to random genomic background probes); higher = stronger binding; sequences stand for … in GC…GCGATTGACAGCGTAGAATGAAGG
[1] = system: PPARg:RXRa DBDmut IVT, anti-RXR (DBD mutation: RXRa K156A/R161A, NR concentration 270 nM, RXRa partner concentration 90 nM)
Summary of the method: (§1)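 Scanned fluorescence from custom Agilent 4×180K protein-binding microarrays was regression-normalized. Binding z-scores use random background probes as reference. Ligand-free nuclear receptor dimers were incubated on the arrays for 1 h and detected with antibodies against each partner (one per run).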

[2] = system: PPARg:RXRa IVT, anti-PPARg (NR concentration 270 nM, RXRa partner concentration 90 nM)
Summary of the method: as §1

[3] = system: PPARg DBDmut:RXRa IVT, anti-PPARg (DBD mutation: PPARg1 K132A/R137A, NR concentration 270 nM, RXRa partner concentration 90 nM)
Summary of the method: as §1

[4] = system: PPARg DBDmut IVT, anti-PPARg (DBD mutation: PPARg1 K132A/R137A, NR concentration 270 nM)
Summary of the method: as §1

[5] = system: PPARg homodimer (NR concentration 180 nM)
Summary of the method: as §1

[6] = system: PXR:RXRa (NR concentration 270 nM, RXRa partner concentration 90 nM)
Summary of the method: as §1

[7] = system: PXR homodimer (NR concentration 270 nM)
Summary of the method: as §1

[8] = system: RARa:RXR (NR concentration 270 nM, RXRa partner concentration 90 nM)
Summary of the method: as §1

[9] = system: RARa homodimer (NR concentration 270 nM)
Summary of the method: as §1

[10] = system: RARb:RXRa (NR concentration 270 nM, RXRa partner concentration 90 nM)
Summary of the method: as §1

Sequence | PBM binding z-score [1] | PBM binding z-score [2] | PBM binding z-score [3] | PBM binding z-score [4] | PBM binding z-score [5] | PBM binding z-score [6] | PBM binding z-score [7] | PBM binding z-score [8] | PBM binding z-score [9] | PBM binding z-score [10]
ATTGAAAGGTCGAAGGTGAGTATACCCACCCGAA | 0.108 | 2.82 | 1.09 | 0.602 | 2.51 | 3.15 | 0.394 | 4.57 | 0.818 | 3.83
ACTAGCAGGCCACGTTTGGGTCACTCAAACAAAG | 1.75 | 1.88 | -0.646 | -0.408 | 0.639 | 0.56 | -0.664 | 1.3 | -0.197 | 1.58
ACTGTTAGTTGAGACGAGGGCAACCGATAGGTTG | -0.176 | 0.773 | 0.909 | 0.848 | 0.542 | 1.2 | 0.0894 | 0.667 | 0.756 | 1.21
ATCTCTAGGTAAAGCTCAGTGAAAGATCGATAGA | 2.67 | 1.38 | 0.778 | 0.893 | 0.544 | -0.131 | 0.14 | 0.258 | 0.432 | 0.0103
GGAACGCGGGCAAGTTGATAGCAGAGTTTGATGG | -0.223 | -0.448 | -0.461 | -1.56 | -0.831 | -0.588 | -0.209 | -0.839 | -1.25 | 0.294
AGAATGAGGTTAAGATCTGGGAAACAGAATACAT | 2.76 | 3 | 1.23 | 0.832 | 0.543 | 1.03 | 0.115 | 1.69 | 0.301 | 1.9
CATACAGGGTCAGCTGGGCCAGAGTAGGGACGGC | 1.23 | 2.66 | 0.246 | 0.292 | 1.52 | 2.22 | -0.145 | 2.81 | 0.258 | 4.08
TCTGGTAGATCAATAGAGGTTAAGAAAGTGCGCT | 1.4 | 0.577 | 0.241 | 0.106 | 0.418 | 3 | 0.367 | 1.75 | 0.0136 | 0.93
TCTGCTAGGTCAACGATCGTCAGCTAATCTGCTA | 4.39 | 4.24 | -0.071 | -0.625 | 0.478 | 0.836 | -0.972 | 1.79 | -1.13 | 3.96
AGAATGAGGCTAAGATCAGGGAAACAGAATACAT | 0.345 | 0.552 | 0.582 | 0.0133 | 0.00249 | -0.259 | 0.0356 | -0.0952 | 0.229 | 0.158
ACTTACGGGTCAACGAGGTGATAGCACGCGTATA | 3.7 | 4.4 | 2.02 | 1.22 | 2.44 | 3.94 | 0.307 | 5.09 | 1.19 | 4.04
TCTAGATGGTCAAAGGTCACACACTCGAAATGCG | 3.19 | 5.41 | 1.82 | 1.44 | 5.45 | 6.1 | 1.7 | 7.48 | 3.63 | 4.89
TCACATAGGTAAACAGGTGAAAGTCCGTAAGTTA | 2.55 | 2.23 | 0.587 | 0.655 | 1.1 | 0.542 | 0.449 | 0.976 | -0.0341 | 0.847
GCGACTGGGTCAAAGCAGGTTACCATAAGGTTGG | 5.8 | 6.15 | 0.18 | 0.407 | 1.75 | 3.55 | -0.492 | 3.29 | -0.492 | 3.19
ATCTCTAGGTAAAGATAGCTCAGTGAATGCAAAT | 1.84 | 1.53 | 1.58 | 0.349 | 0.00125 | -0.537 | -0.0577 | -0.292 | 0.787 | -0.195
TTACCAAGGTGAGCTGAGGTCGTTGAGCCAACTC | 0.949 | 1.75 | -0.809 | -0.728 | -0.0553 | 5.03 | 0.369 | 2.08 | -0.816 | 1.76
ATATGTAAGTTAAGGGTCATTCAGGTTGGTTCGC | 1.13 | 3.7 | 1.79 | 1.39 | 4.41 | 5.17 | 2.93 | 4.86 | 1.97 | 3.42
CGTCCAAGTTCAAAGGTCAGTGAAGAGATGACGG | 0.396 | 2.79 | 0.887 | 0.712 | 4.76 | 6.79 | 4.04 | 7.83 | 2.04 | 5.11
ACTATTAGTTGACGTAGGGCAACCGATACGACGC | 0.188 | 0.602 | 1.2 | 0.785 | 0.291 | -0.373 | 0.109 | -0.162 | 0.628 | 0.773
GAAACGAGGGCATTCGAGTTGATAGCATGGCGAT | 4.26 | 3.42 | 0.513 | 0.0284 | -0.429 | 3.68 | 1.26 | 0.561 | 0.0115 | 1.85
CCGACCGGGGCATAAGGTTACCATAAGCCAGCCC | 0.165 | 0.416 | -0.828 | -1.51 | 0.811 | 0.533 | -0.0926 | 1.79 | -0.565 | 1.8
AGAACGATGGCAATGAGTTGATAGCACGGGTGGC | -0.597 | -0.751 | 0.0197 | -0.258 | -0.596 | -0.563 | -0.0123 | -0.325 | -0.149 | -0.604
CGAACCAGGTCATTGACAGGACAGTGAATAGTAA | 4.92 | 5.01 | 0.122 | 0.405 | 1.32 | 2.53 | 0.75 | 2.92 | 0.518 | 3.58
TCATGTAGGTAAACAGGTGAAAGTCCGTAAGTTA | 4.93 | 5.27 | 0.599 | 0.663 | 1.08 | 0.463 | 0.296 | 0.664 | 0.834 | 0.451

Sequence | PBM binding z-score [1] | PBM binding z-score [2] | PBM binding z-score [3] | PBM binding z-score [4] | PBM binding z-score [5] | PBM binding z-score [6] | PBM binding z-score [7] | PBM binding z-score [8] | PBM binding z-score [9] | PBM binding z-score [10]
ATATGTAGGTTATCGGGTCATTCAGTTTGCGCAT | 7.56 | 7.99 | 3.73 | 2.54 | 2.67 | 3.75 | 7.33 | 3.54 | 1.75 | 2.56
CCTGCTAGGTAATGGTCAGCTAATCTACAGTATG | 1.12 | 0.132 | -0.293 | -0.811 | -0.722 | -0.534 | -0.524 | -0.39 | 0.217 | 0.113
GCGCCTGGGGCAAAGCAGGTTACCATAAGGTTGG | 0.355 | -0.0318 | -1.1 | -1.44 | -0.5 | 0.277 | -0.671 | 0.359 | -0.592 | 1.02
TGAATGAGGTTACAAGATCAGGGAACGTTGCAAA | 1.92 | 3.07 | 0.903 | 1 | 0.112 | 0.754 | -0.231 | 1.68 | 0.0919 | 1.73
ATATGTAGGTTACATCCGGGTTATTCAGGCTATG | 7.44 | 7.16 | 4.04 | 2.37 | 3.3 | 1.2 | 0.531 | 1.57 | 0.67 | 1.35
CCTACTGGGCCAGTCAGAGGTCATTGATCATATG | 3.73 | 3.52 | -0.533 | -0.399 | 2.3 | 4.85 | 1.42 | 4.37 | 0.375 | 2.92
TAGCCTAGGTCATGAGCCAGTATACCACGCGAAC | 1.81 | 3.11 | -0.211 | 0.0511 | 1.45 | 1.61 | -0.537 | 2.64 | 0.534 | 3.58
ACTAGTTGGTCAGCTGAGGTTACACACAATTCGG | 1.4 | 1.58 | 0.987 | 0.803 | 1.09 | 2.46 | 0.19 | 1.64 | -0.138 | 1.73
ATCGAAAGGTCGATGAGGTGAGTATACACCGTTT | 0.00502 | 1.61 | 1.01 | 0.136 | 1.49 | 2.58 | 1.07 | 2.98 | 0.305 | 3.37
CCTGCTAGGTCATGGTCAGCCAATCTACAGTATG | 4.43 | 3.74 | 0.352 | 0.0677 | 1.85 | 1.21 | -0.386 | 2.49 | 0.141 | 3.9
AATACAGGGTCAGCGTAGGCCAGAGTACGCACAG | 1.94 | 3.32 | 1.54 | 1.65 | 1.81 | 3.51 | 0.39 | 3.85 | 0.496 | 4.15
TCAGACAGGTGAAGGTAACTCAGGTACGCAGTCG | 2.78 | 1.13 | 0.341 | -0.339 | 0.564 | 0.641 | 0.447 | 0.878 | 0.775 | 1.18
TCTATGAGTTGAAGGGCAACCGACGAGTCCGTTT | 1.46 | 0.477 | -0.166 | 0.0578 | -0.142 | 0.853 | 0.0161 | 0.674 | -0.22 | 1.37
CCAGACAGGTGAGAAGGTAACTCGGCCTCGATTA | 1.02 | 0.832 | -0.526 | -1.05 | 0.472 | -0.382 | -0.139 | -0.0873 | 0.15 | 0.513
ACTTACGGGTCAACGAGGATATAGCACGCGTATA | 3.44 | 3.76 | 1.49 | 1.58 | 2.26 | 3.34 | 0.678 | 4.19 | 1.35 | 3.88
CCTTACGGTTCACTCCAGGTTATAGCATCGGAGT | 0.278 | 0.401 | 0.147 | 1.01 | 1.62 | 3.53 | 1.46 | 2.25 | 1.57 | 1.29
CCTTACGGGTCACTCCAAGTTATAGCATCGGAGT | 3.33 | 3.23 | 0.816 | 0.0314 | 3.25 | 2.57 | 0.296 | 3.32 | 1.47 | 3.56
CAAACTAGGTCTCCGGAAGGTCAAAGTCCGCATG | 5.21 | 4.82 | 0.561 | 0.489 | 2.44 | 3.68 | 1.14 | 3.9 | 0.122 | 3.23
GCAGACAGGTGAAACGCAGGTAACTCCGGGTGGC | 0.8 | 0.556 | 0.467 | -0.826 | -0.848 | -0.493 | -0.692 | 0.064 | -0.954 | 0.484
TTACCAAGGTGAAGGTCGTTAATCCCTCTGTAGA | 1.67 | 3.05 | -0.743 | -0.257 | 0.621 | 1.28 | 0.0227 | 1.65 | -0.0474 | 1.98
CAACCTAGGTCAGGGCCAGTATAGGAGGAACGTT | 2.7 | 3.26 | 0.0736 | 0.168 | 1.57 | 0.478 | -0.518 | 1.45 | 0.172 | 3.51
GCAGACAGGTGAAACGCAGGTAACTCTGGGTGGC | 1.28 | 0.558 | -1.09 | -1.05 | -0.859 | -0.322 | -1.1 | 0.0559 | -1.16 | 0.63
ACTAGCAGCCCAAGTTTGGGTCACTCAAACAAAG | -0.54 | 0.157 | -0.825 | -0.894 | 0.227 | 0.606 | -0.424 | 1.19 | -0.533 | 0.813
ATATGTAGATTAGCTGGGGTCATTCAGACTAGGC | 1.08 | 1.54 | 1.36 | 1.4 | 1.47 | 5.46 | 2.56 | 5.47 | 1.07 | 2.59
